According to the OligoGym collection:

target: SMC5; experiment: pooled miR-30 sensor sort-seq; sequence = guide strand; conditions: shRNA
Note: reference of the scale not given here.

| Sequence | sensor-assay potency score (higher = more potent) |
| --- | --- |
| TATAAATCTGTTTTAATCGGGT | -0.0428 |
| TTGATCTAGTTCAACTTTCTTT | -0.0143 |
| TTATCTTTCATATTGATCGTGA | 0.464 |

target: SMCP; experiment: as above; conditions: shRNA

| Sequence | sensor-assay potency score (higher = more potent) |
| --- | --- |
| TGACTGGCAGCACTGGTTCTGC | -1.04 |
| TTTTGACTGGCAGCACTGGTTC | -0.818 |
| TTTGCGGTGAGTTGGGCTCAGA | -1.18 |
| TTGTGTTTTGGTGGGCAGCATT | -1.54 |
| TTTGGTGGGCAGCATTGACTGC | -0.712 |
| TTGATTGCCTTTTGACTGGCAG | 0.000564 |
| TTGTCCTGAGTTTGCGGTGAGT | -1.27 |
| TTGGTCTCCAAACCACAGCACC | -1.3 |
| TCTAAACACAGGTCTAGCCTGA | 0.141 |
| TAAGGGGTGAGACTTCAGGCTT | -0.603 |
| TTTGCTGGGCAGCATTTACTGT | -0.976 |
| TTGGTGGGCAGCATTGACTGCC | -0.359 |
